Assay results as given in PubChem BioAssay (Tox21).
Inconclusive results are not listed. The source made the active and inactive calls. Calls come from the whole dose curve; as a rule, active = well fitted curve in the direction sought with a large enough effect in the repeat runs; inconclusive = weak or mixed curves; inactive = no such curve, though single readings can be large; an effect the other way counts as inactive or inconclusive.

What was measured:
[1] = qHTS RealTime-Glo MT Cell Viability Assay in HepG2 cells - 24 hour (AID 1224867); note: nearly all actives have a fitted effect of over 50% in size
Method in brief: (§1)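 Tox21 10K library screened in qHTS format on HepG2 cells carrying RealTime-Glo reagents. Compounds were added after a 5 h preincubation, and the luminescent signal from continuous culture was measured repeatedly during 40 h treatment.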

[2] = qHTS RealTime-Glo MT Cell Viability Assay in HEK293 cells - 32 hour (AID 1224868); note: top concentration of the series differs between compounds; nearly all actives have a fitted effect of over 50% in size
Method in brief: (§2)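 Luminescence generated by NanoLuc from substrate produced by living HEK293 cells served as the viability signal. Each value reflects the reading at its stated time point during continuous 40 h compound exposure at 37 C.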

[3] = A CellTox Green Cytotoxicity Assay to monitor cytotoxicity in HEK293 cells - 0 hour (AID 1224869); note: nearly all actives have a fitted effect of over 50% in size
Method in brief: (§3)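 Homogeneous no-lysis format: HEK293 cell suspension mixed with CellTox Green reagent, seeded, incubated 5 h at 37 C/5% CO2, then dosed by pintool with compound in DMSO.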

[4] = qHTS RealTime-Glo MT Cell Viability Assay in HepG2 cells - 40 hour (AID 1224870); note: nearly all actives have a fitted effect of over 50% in size
Method in brief: (§4)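 Real-time viability: cells seeded at 600 per well together with NanoLuc and cell-permeant prosubstrate, compounds added after 5 h incubation. Luminescence tracked at 0, 8, 16, 24, 32 and 40 h of exposure.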

[5] = qHTS RealTime-Glo MT Cell Viability Assay in HEK293 cells - 16 hour (AID 1224872)
Method in brief: as §2

[6] = qHTS RealTime-Glo MT Cell Viability Assay in HepG2 cells - 8 hour (AID 1224873); note: nearly all actives have a fitted effect of over 55% in size
Method in brief: as §4

[7] = qHTS RealTime-Glo MT Cell Viability Assay in HEK293 cells - 40 hour (AID 1224874); conditions: RealTime-Glo luminescence; max response: stronger effect = lower value; note: nearly all actives have a fitted effect of over 50% in size
Method in brief: (§5)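 Measured as luminescence from the same continuously cultured HEK293 wells at successive time points (0, 8, 16, 24, 32, 40 h) after compound addition. Reagent present from seeding; dosing at 5 h; incubation 37 C.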

[8] = A CellTox Green Cytotoxicity Assay to monitor cytotoxicity in HEK293 cells - 24 hour (AID 1224875); note: series mostly up to about 77 µM; nearly all actives have a fitted effect of over 45% in size
Method in brief: as §3

[9] = A CellTox Green Cytotoxicity Assay to monitor cytotoxicity in HepG2 cells - 16 hour (AID 1224876); note: nearly all actives have a fitted effect of over 45% in size
Method in brief: (§6)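 Fluorescent DNA-binding dye, 600 HepG2 cells/well, 5 h preincubation then compound in DMSO; same plates read at 0–40 h, 37 C.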

[10] = qHTS RealTime-Glo MT Cell Viability Assay in HepG2 cells - 32 hour (AID 1224877); note: nearly all actives have a fitted effect of over 55% in size
Method in brief: as §1

[11] = A CellTox Green Cytotoxicity Assay to monitor cytotoxicity in HepG2 cells - 24 hour (AID 1224878); note: nearly all actives have a fitted effect of over 45% in size
Method in brief: as §6

[12] = A CellTox Green Cytotoxicity Assay to monitor cytotoxicity in HepG2 cells - 40 hour (AID 1224879); note: nearly all actives have a fitted effect of over 40% in size
Method in brief: as §6

[13] = qHTS RealTime-Glo MT Cell Viability Assay in HEK293 cells - 0 hour (AID 1224880); note: top concentration of the series differs between compounds; nearly all actives have a fitted effect of over 45% in size
Method in brief: as §5

[14] = A CellTox Green Cytotoxicity Assay to monitor cytotoxicity in HEK293 cells - 32 hour (AID 1224881); note: nearly all actives have a fitted effect of over 40% in size
Method in brief: as §3

[15] = A CellTox Green Cytotoxicity Assay to monitor cytotoxicity in HepG2 cells - 0 hour (AID 1224882); note: nearly all actives have a fitted effect of over 35% in size
Method in brief: as §6

[16] = A CellTox Green Cytotoxicity Assay to monitor cytotoxicity in HepG2 cells - 32 hour (AID 1224883); note: nearly all actives have a fitted effect of over 50% in size
Method in brief: as §6

[17] = A CellTox Green Cytotoxicity Assay to monitor cytotoxicity in HEK293 cells - 8 hour (AID 1224884); note: nearly all actives have a fitted effect of over 35% in size
Method in brief: as §3

[18] = qHTS RealTime-Glo MT Cell Viability Assay in HepG2 cells - 16 hour (AID 1224885); note: nearly all actives have a fitted effect of over 50% in size
Method in brief: as §1

[19] = A CellTox Green Cytotoxicity Assay to monitor cytotoxicity in HEK293 cells - 40 hour (AID 1224871); note: nearly all actives have a fitted effect of over 45% in size
Method in brief: as §3
% is set by controls: 0 for no effect and ±100 for the full control effect.

Cc1ccc2c(c1)C(=O)c1ccccc1C2=O
inactive: outcome [1] | Potency [2] | Potency [3] | outcome [4] | Potency [5] | outcome [6] | max response [7] 5.01% | Potency [8] | Potency [9] | outcome [10] | Potency [11] | Potency [12] | Potency [13] | Potency [14] | Potency [15] | Potency [16] | Potency [17] | outcome [18]

O=C(Cn1ccnc1[N+](=O)[O-])NCc1ccccc1
inactive: outcome [1] | Potency [2] | Potency [3] | Potency [19] | Potency [5] | max response [7] -1.45% | Potency [8] | outcome [10] | Potency [11] | Potency [12] | Potency [13] | Potency [14] | Potency [15] | Potency [16] | Potency [17] | outcome [18]

O=C(CN1CCNCC1)NC1CCCCC1
inactive: outcome [1] | Potency [2] | Potency [3] | Potency [19] | Potency [5] | outcome [6] | max response [7] 0.0212% | Potency [8] | outcome [10] | Potency [11] | Potency [12] | Potency [13] | Potency [14] | Potency [16] | Potency [17] | outcome [18]

O=C(O)c1cc2ccccc2nc1C(=O)O
inactive: outcome [1] | Potency [2] | Potency [3] | Potency [19] | Potency [5] | outcome [6] | max response [7] -2.29% | Potency [8] | Potency [9] | outcome [10] | Potency [11] | Potency [12] | Potency [13] | Potency [14] | Potency [15] | Potency [16] | Potency [17] | outcome [18]

CC(C)=CCC[C@@](C)(O)[C@H]1CC=C(C)CC1
inactive: outcome [1] | Potency [2] | Potency [3] | Potency [19] | Potency [5] | max response [7] -0.631% | Potency [8] | Potency [9] | outcome [10] | Potency [11] | Potency [12] | Potency [13] | Potency [14] | Potency [15] | Potency [16] | Potency [17] | outcome [18]

C=CCN1C[C@H](C(=O)N(CCCN(C)C)C(=O)NCC)C[C@@H]2c3cccc4[nH]cc(c34)C[C@H]21
inactive: outcome [1] | Potency [2] | Potency [3] | outcome [4] | Potency [5] | outcome [6] | max response [7] 0.226% | outcome [10] | Potency [11] | Potency [12] | Potency [13] | Potency [14] | Potency [15] | Potency [16] | Potency [17] | outcome [18]

CCC(C)C(=O)OCCc1ccccc1 (centres undefined)
inactive: outcome [1] | Potency [2] | Potency [3] | outcome [4] | Potency [5] | outcome [6] | max response [7] -0.807% | Potency [8] | outcome [10] | Potency [11] | Potency [12] | Potency [13] | Potency [15] | Potency [16] | Potency [17] | outcome [18]

CCCCCCCCCCCCCCCCCCOCCO
inactive: activity change, negative = cytotoxicity [1] -2.19% [at 15.8 µM] | activity change, negative = cytotoxic [2] -2.29% [at 15.8 µM] | cytotoxicity [3] 1.2% [at 15.8 µM] | cytotoxicity increase [19] 8.77% [at 15.8 µM] | activity change, negative = cytotoxicity [5] -4.86% [at 15.8 µM] | viability change, negative = cytotoxic [6] -3.15% [at 15.8 µM] | max response [7] -1.04% | activity change [8] 5.76% [at 15.8 µM, stronger effect = higher value] | cytotoxicity increase [9] 0.179% [at 15.8 µM] | activity change, negative = cytotoxic [10] -5.24% [at 15.8 µM] | cytotoxicity [11] 0.951% [at 15.8 µM] | cytotoxicity increase [12] 2.96% [at 15.8 µM] | activity change, negative = cytotoxicity [13] 18.7% [at 15.8 µM] | cytotoxicity increase [14] 8.15% [at 15.8 µM] | cytotoxicity [15] -0.0743% [at 15.8 µM] | cytotoxicity increase [16] 1.19% [at 15.8 µM] | cytotoxicity increase [17] -0.0989% [at 15.8 µM] | activity change, negative = cytotoxic [18] 1.39% [at 15.8 µM]

CC(C)NC(=O)c1ccc(C=O)cc1
inactive: outcome [1] | Potency [2] | Potency [3] | outcome [4] | Potency [5] | outcome [6] | max response [7] 0.577% | Potency [9] | outcome [10] | Potency [11] | Potency [12] | Potency [13] | Potency [14] | Potency [15] | Potency [16] | Potency [17] | outcome [18]

O=C(O)CNC(=O)CNC(=O)CNC(=O)CSC(=O)c1ccccc1
inactive: outcome [1] | Potency [2] | Potency [3] | outcome [4] | Potency [5] | outcome [6] | max response [7] 6.64% | Potency [9] | outcome [10] | Potency [11] | Potency [12] | Potency [13] | Potency [14] | Potency [15] | Potency [16] | Potency [17] | outcome [18]

Cc1ccc(C)c([N+](=O)[O-])c1
inactive: outcome [1] | Potency [2] | Potency [3] | outcome [4] | Potency [5] | outcome [6] | max response [7] 12.1% | Potency [8] | Potency [9] | outcome [10] | Potency [11] | Potency [12] | Potency [13] | Potency [14] | Potency [15] | Potency [16] | Potency [17] | outcome [18]

OCCN1CCOCC1
inactive: outcome [1] | Potency [2] | Potency [3] | outcome [4] | Potency [5] | outcome [6] | max response [7] 2.9% | Potency [8] | outcome [10] | Potency [11] | Potency [12] | Potency [13] | Potency [14] | Potency [15] | Potency [16] | Potency [17] | outcome [18]
